Measurements as given in PubChem BioAssay (Tox21).
Where “and” joins values, the source holds several entries; their conditions need not be identical. Identical values can stand only once. Records with an inconclusive call do not appear. Where a call stands in place of a potency, no number is given. A structure can be active in one record and inactive in another. Calls of active or inactive are those of the source. Unless noted, calls come from the whole dose curve; as a rule, active = well fitted curve in the direction sought with a large enough effect in the repeat runs; inconclusive = weak or mixed curves; inactive = no such curve, though single readings can be large; an effect the other way counts as inactive or inconclusive.

How the values were obtained:
[1] = molecular target: Thyrotropin-releasing hormone receptor (Homo sapiens) (UniProt P34981); experiment: qHTS assay to identify small molecule agonists of the thyrotropin-releasing hormone receptor (TRHR) signaling pathway (AID 1346891; calls by dose curve;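 note: HEK293 cells expressing TRHR with calcium dye readout; series mostly up to about 58 µM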)
Chain of Thyrotropin-releasing hormone receptor (Homo sapiens) (P34981 whole entry, looked up): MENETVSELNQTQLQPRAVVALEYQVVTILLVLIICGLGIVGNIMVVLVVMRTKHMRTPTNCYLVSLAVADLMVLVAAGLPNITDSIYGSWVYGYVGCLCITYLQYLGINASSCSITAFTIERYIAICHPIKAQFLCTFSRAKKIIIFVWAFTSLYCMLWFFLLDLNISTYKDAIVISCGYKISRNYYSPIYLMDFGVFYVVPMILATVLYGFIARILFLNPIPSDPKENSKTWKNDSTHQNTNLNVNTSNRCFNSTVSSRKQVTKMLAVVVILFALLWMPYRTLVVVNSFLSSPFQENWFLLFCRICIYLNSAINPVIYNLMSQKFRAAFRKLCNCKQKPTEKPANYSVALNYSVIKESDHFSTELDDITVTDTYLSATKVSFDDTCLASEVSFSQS
In short: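 Kinetic fluorescence (3 min, 1 s intervals) reported intracellular calcium after compound transfer onto TRHR-Hek293 cells pre-loaded with dye for 2 h at 37 °C.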

[2] = Human pregnane X receptor (PXR) small molecule agonists, qHTS cell viability counter screen (AID 1346977); note: nearly all actives have a fitted effect of over 50% in size
In short: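 HepG2 cells stably carrying the PXR-Luc reporter are cultured with 5% charcoal-stripped FBS and treated with compounds for 24hr. CellTiter-Fluor is added at 23hr and fluorescence is read after 1hr.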

[3] = Caspase-3/7 induction in HepG2 cells by small molecules, qHTS assay (AID 1346978); note: nearly all actives have a fitted effect of over 15% in size
In short: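 Wild-type HepG2 cells (2,000/well) were settled 5 h at 37 C, 5% CO2, then exposed to compounds in DMSO for 17 h. Caspase-3/7 activity was read by luminescence 30 min after adding Caspase-Glo 3/7 reagent at room temperature.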

[4] = Caspase-3/7 induction in CHO-K1 cells by small molecules, qHTS cell viability counter screen (AID 1346979); note: nearly all actives have a fitted effect of over 35% in size
In short: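 Seeding: 1,500 CHO-K1 cells/well. Rest: 5hr, 37C. Treatment: compounds in DMSO, 16hr. Read: CellTiter-Fluor, 1hr, fluorescence.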

[5] = Caspase-3/7 induction in CHO-K1 cells by small molecules, qHTS assay (AID 1346980); note: nearly all actives have a fitted effect of over 15% in size
In short: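 Wild-type cells were seeded at 1,500 per well and settled 5 hr at 37 C, 5% CO2, then exposed to DMSO-dissolved compounds for 17 hr. Caspase-Glo 3/7 reagent was added, and luminescence was read after 30min at room temperature.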

[6] = Caspase-3/7 induction in HepG2 cells by small molecules, qHTS cell viability counter screen (AID 1346981); note: series mostly up to about 92 µM; nearly all actives have a fitted effect of over 30% in size
In short: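 Treatment of HepG2 cells with DMSO-delivered compounds ran 16 hr at 37 C following a 5-hr pre-incubation of 2,000 cells/well. CellTiter-Fluor fluorescence, read after 1 hr, served as the viability measure in a qHTS format.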

[7] = molecular target: Nuclear receptor subfamily 1 group I member 2 (Homo sapiens) (UniProt O75469); experiment: Human pregnane X receptor (PXR) small molecule agonists, qHTS assay (AID 1346982); note: nearly all actives have a fitted effect of over 35% in size; note: potency is the fitted concentration of half-maximal effect
Chain of Nuclear receptor subfamily 1 group I member 2 (Homo sapiens) (O75469 whole entry, looked up): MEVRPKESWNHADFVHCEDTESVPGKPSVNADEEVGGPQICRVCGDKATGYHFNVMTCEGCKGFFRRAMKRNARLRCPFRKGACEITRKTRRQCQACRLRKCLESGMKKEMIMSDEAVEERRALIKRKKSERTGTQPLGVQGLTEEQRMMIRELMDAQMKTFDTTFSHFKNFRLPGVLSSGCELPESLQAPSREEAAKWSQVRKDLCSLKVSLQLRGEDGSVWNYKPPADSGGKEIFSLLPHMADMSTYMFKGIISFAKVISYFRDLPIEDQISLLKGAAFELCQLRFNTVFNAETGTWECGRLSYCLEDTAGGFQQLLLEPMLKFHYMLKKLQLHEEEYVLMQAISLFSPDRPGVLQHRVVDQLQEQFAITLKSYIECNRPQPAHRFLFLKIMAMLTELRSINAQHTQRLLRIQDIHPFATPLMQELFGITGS
In short: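 Stable HepG2 line reporting PXR-mediated CYP3A4 expression via luciferase. Treatment: 24 hr with compounds in DMSO at 37 C. Detection: ONE-Glo luminescence.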

[8] = molecular target: Nuclear receptor subfamily 1 group I member 2 (Rattus norvegicus) (UniProt Q9R1A7); experiment: Rat pregnane X receptor (rPXR) activation by small molecules, qHTS assay (AID 1346983); conditions: rPXR luciferase reporter cells, One-Glo luminescence, 24 h; max activation: stronger effect = higher value; note: nearly all actives have a fitted effect of over 20% in size
In short: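 Cell-based rPXR luciferase reporter assay, 2,000 cells per well, rested 5hr at 37 C before compound addition in DMSO, then 24 hr at 37 C. One-Glo reagent was added and luminescence read after 30 min at room temperature.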

[9] = molecular target: Nuclear receptor subfamily 1 group I member 2 (Homo sapiens) (UniProt O75469); experiment: CYP3A4 induction through human pregnane X receptor (PXR) by small molecules, qHTS assay (AID 1346984); note: nearly all actives have a fitted effect of over 40% in size
In short: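 After 24 h at 37C with compound, DPX-2 cells (HepG2, co-transfected PXR response element and CYP3A4 promoter-luciferase) got 3uM final P450-Glo Luciferin-IPA for 3 h; One-Glo luminescence followed.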

[10] = molecular target: Nuclear receptor subfamily 1 group I member 2 (Homo sapiens) (UniProt O75469); experiment: Human pregnane X receptor (PXR) activation by small molecules, qHTS assay (AID 1346985); note: nearly all actives have a fitted effect of over 40% in size
In short: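 DPX-2 cells (HepG2 co-transfected with a PXR response element and a CYP3A4-promoter luciferase construct) were seeded at 2,000 per well, rested 5 hr at 37C, then exposed to DMSO-dissolved compounds for 24 hr. Activation was read as luciferase luminescence.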

[11] = molecular target: Acetylcholinesterase (Homo sapiens) (UniProt P22303); experiment: Acetylcholinesterase (AChE) small molecule antagonists: colormetric cell-based qHTS assay (AID 1347395; calls by dose curve; note: nearly all actives have a fitted effect of over 30% in size)
Chain of Acetylcholinesterase (Homo sapiens) (P22303 whole entry, looked up): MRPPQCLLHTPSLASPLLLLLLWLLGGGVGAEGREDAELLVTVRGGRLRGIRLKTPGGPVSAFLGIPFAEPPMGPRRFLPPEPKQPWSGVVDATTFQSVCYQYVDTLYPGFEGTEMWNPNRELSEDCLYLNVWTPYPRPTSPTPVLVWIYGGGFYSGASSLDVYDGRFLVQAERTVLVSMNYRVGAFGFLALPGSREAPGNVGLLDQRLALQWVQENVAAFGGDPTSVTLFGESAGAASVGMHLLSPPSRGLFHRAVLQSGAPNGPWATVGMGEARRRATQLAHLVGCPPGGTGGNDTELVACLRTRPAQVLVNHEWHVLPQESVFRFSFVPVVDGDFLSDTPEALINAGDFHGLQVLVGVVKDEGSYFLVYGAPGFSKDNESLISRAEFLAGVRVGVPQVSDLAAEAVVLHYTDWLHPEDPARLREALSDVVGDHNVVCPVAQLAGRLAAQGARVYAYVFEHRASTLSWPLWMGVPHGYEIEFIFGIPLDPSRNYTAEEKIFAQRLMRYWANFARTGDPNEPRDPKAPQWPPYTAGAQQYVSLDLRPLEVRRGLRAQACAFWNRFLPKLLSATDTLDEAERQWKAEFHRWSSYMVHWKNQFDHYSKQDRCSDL
In short: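 Quantitative HTS in attached SH-SY5Y cells: 30 min compound exposure, then 90 min with acetylthiocholine and DTNB at 37 C; colour from thiocholine reports AChE activity.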

[12] = molecular target: Acetylcholinesterase (Homo sapiens) (UniProt P22303); experiment: Acetylcholinesterase (AChE) small molecule antagonists: enzyme-based qHTS assay (AID 1347397; calls by dose curve; note: nearly all actives have a fitted effect of over 55% in size); conditions: Potency: AChE enzyme activity inhibition
In short: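 Compound or DMSO vehicle was pin-transferred onto recombinant human AChE (50 mU/mL as dispensed) and left 30 min at room temperature. Acetylthiocholine with DTNB then started the reaction, read colorimetrically 10 min later.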

[13] = molecular target: Acetylcholinesterase (Homo sapiens) (UniProt P22303); experiment: Acetylcholinesterase (AChE) small molecule antagonists: fluorescence cell-based qHTS assay (AID 1347398; calls by dose curve; note: nearly all actives have a fitted effect of over 50% in size); conditions: Potency: AChE activity
In short: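 Using neuroblastoma SH-SY5Y cells as the enzyme source, test chemicals are preincubated 30 min at 37 C; AChE-driven acetylthiocholine cleavage is then quantified by thiocholine-dependent Thiolite Green fluorescence after 40 min at room temperature.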

[14] = molecular target: Cytochrome P450 2D6 (Homo sapiens) (UniProt P10635); experiment: Cytochrome P450 Family 2 Subfamily D Member 6 (CYP2D6) small molecule antagonists: luciferase reporter qHTS assay (AID 1671196); note: nearly all actives have a fitted effect of over 50% in size; note: potency is the fitted concentration of half-maximal effect
Chain of Cytochrome P450 2D6 (Homo sapiens) (P10635 whole entry, looked up): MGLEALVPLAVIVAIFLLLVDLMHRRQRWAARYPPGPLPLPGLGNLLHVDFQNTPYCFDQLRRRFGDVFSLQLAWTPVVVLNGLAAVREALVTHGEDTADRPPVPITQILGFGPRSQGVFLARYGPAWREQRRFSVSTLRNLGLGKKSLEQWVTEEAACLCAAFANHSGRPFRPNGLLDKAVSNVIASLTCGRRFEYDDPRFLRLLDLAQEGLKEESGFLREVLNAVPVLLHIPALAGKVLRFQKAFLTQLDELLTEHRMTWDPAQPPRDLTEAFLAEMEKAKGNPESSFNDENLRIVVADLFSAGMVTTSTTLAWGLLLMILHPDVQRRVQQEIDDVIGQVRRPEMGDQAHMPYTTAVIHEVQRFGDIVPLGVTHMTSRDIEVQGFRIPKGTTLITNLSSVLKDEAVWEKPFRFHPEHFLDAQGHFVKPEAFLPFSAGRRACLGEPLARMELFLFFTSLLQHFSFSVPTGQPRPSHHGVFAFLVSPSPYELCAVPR
In short: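 Chemicals tested for interference with CYP2D6 activity; proluciferin substrate, NADPH regeneration, 1 h at room temperature, luminescent detection.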

[15] = molecular target: Cytochrome P450 2C19 (Homo sapiens) (UniProt P33261); experiment: Cytochrome P450 Family 2 Subfamily C Member 19 (CYP2C19) small molecule antagonists: luciferase reporter qHTS assay (AID 1671197); note: nearly all actives have a fitted effect of over 65% in size; note: potency is the fitted concentration of half-maximal effect
Chain of Cytochrome P450 2C19 (Homo sapiens) (P33261 whole entry, looked up): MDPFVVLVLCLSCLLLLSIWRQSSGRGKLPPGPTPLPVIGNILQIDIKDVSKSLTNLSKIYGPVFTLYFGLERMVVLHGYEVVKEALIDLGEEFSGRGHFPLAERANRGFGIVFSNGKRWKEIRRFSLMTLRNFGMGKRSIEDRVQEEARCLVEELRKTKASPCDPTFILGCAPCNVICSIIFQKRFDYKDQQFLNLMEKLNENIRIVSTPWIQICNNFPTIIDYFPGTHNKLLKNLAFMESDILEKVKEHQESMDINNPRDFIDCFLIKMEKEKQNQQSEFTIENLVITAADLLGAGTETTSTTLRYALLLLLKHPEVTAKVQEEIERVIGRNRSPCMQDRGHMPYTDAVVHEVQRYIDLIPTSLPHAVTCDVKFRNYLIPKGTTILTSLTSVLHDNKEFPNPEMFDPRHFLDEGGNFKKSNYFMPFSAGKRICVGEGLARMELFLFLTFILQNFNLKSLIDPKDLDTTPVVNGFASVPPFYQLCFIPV
In short: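 P450-Glo CYP2C19 screening system; proluciferin substrate; DMSO compound stocks; 10 min RT preincubation; NADPH regeneration, 1 h at 37C; luciferin detection reagent, 20 min RT; luminescence as RLU.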

[16] = molecular target: Cytochrome P450 2C9 (Homo sapiens) (UniProt P11712); experiment: Cytochrome P450 Family 2 Subfamily C Member 9 (CYP2C9) small molecule antagonists: luciferase reporter qHTS assay (AID 1671198); note: nearly all actives have a fitted effect of over 50% in size; note: potency is the fitted concentration of half-maximal effect
Chain of Cytochrome P450 2C9 (Homo sapiens) (P11712 whole entry, looked up): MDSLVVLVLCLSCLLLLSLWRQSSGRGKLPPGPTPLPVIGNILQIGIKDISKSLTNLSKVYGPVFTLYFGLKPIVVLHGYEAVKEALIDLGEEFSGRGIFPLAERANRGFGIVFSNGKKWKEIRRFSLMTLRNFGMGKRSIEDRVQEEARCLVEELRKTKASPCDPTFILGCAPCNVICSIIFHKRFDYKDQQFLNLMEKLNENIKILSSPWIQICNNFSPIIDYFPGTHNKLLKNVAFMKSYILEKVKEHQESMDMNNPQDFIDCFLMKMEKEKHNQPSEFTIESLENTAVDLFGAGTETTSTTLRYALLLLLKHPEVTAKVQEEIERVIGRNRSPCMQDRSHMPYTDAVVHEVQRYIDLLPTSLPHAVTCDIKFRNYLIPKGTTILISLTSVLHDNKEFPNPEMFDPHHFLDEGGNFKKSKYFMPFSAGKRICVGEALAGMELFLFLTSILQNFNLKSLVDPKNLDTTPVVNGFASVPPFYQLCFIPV
In short: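 CYP2C9 activity was measured with a P450-Glo proluciferin substrate. Enzyme–substrate mix was held with compound for 10 min at room temperature, then NADPH regeneration solution was added for 1 h at 37C. Luciferin product was read as luminescence.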

[17] = molecular target: Cytochrome P450 1A2 (Homo sapiens) (UniProt P05177); experiment: Cytochrome P450 Family 1 Subfamily A Member 2 (CYP1A2) small molecule antagonists: luciferase reporter qHTS assay (AID 1671199); note: nearly all actives have a fitted effect of over 50% in size; note: potency is the fitted concentration of half-maximal effect
Chain of Cytochrome P450 1A2 (Homo sapiens) (P05177 whole entry, looked up): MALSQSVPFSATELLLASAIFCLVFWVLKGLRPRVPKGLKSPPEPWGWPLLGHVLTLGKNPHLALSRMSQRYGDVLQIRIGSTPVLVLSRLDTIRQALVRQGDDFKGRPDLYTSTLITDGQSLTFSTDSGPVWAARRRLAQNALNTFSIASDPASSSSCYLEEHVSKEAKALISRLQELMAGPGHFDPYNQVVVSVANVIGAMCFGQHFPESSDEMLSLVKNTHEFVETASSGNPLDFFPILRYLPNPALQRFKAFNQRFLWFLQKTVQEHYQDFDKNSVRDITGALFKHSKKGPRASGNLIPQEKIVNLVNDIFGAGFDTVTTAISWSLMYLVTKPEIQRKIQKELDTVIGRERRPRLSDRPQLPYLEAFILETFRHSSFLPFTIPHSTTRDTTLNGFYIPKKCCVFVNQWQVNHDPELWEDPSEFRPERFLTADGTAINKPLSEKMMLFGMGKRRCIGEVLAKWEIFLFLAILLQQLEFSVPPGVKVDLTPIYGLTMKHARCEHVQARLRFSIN
In short: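 Read-out is luminescence from luciferin detection reagent (20 min) proportional to CYP1A2 activity; compounds in DMSO preincubated 10 min with enzyme and proluciferin substrate, then NADPH regeneration solution, 1 h, room temperature.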

[18] = molecular target: Voltage-gated inwardly rectifying potassium channel KCNH2 (Homo sapiens) (UniProt Q12809); experiment: Human Ether-a-go-go-Related Gene (hERG) channel small molecule antagonists: fluorescence cell-based qHTS assay (AID 1671200)
Chain of Voltage-gated inwardly rectifying potassium channel KCNH2 (Homo sapiens) (Q12809 whole entry, looked up): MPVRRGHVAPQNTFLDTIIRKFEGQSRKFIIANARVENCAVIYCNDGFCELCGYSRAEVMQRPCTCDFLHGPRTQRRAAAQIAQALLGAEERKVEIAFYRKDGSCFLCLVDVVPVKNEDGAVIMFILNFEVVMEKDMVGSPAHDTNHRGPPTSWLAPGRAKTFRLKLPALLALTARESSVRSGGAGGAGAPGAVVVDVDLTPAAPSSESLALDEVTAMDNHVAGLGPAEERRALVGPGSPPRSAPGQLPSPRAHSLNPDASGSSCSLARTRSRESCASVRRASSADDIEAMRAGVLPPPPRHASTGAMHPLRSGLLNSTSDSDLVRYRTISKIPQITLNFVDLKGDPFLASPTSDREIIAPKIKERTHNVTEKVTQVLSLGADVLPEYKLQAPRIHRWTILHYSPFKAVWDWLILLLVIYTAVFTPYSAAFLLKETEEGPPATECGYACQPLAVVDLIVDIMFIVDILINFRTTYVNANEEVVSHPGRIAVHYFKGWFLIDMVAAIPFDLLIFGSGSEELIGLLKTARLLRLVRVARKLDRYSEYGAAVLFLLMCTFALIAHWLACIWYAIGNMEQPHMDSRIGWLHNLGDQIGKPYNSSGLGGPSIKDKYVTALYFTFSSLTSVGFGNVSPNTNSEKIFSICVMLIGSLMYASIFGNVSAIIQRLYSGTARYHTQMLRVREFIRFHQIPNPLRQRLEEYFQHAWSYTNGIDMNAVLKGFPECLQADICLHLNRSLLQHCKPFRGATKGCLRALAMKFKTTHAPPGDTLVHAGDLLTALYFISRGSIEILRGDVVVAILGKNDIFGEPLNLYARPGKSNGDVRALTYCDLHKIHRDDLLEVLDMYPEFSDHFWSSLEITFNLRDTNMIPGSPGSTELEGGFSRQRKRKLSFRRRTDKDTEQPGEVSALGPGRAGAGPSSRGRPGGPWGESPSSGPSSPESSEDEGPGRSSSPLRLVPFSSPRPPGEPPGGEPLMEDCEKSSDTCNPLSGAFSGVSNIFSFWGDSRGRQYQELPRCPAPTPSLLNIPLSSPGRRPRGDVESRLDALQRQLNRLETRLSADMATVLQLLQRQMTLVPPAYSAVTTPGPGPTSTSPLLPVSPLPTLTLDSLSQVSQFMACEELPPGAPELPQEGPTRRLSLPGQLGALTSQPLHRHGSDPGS
In short: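 First, 1000 cells per well are seeded and cultured overnight at 37 C. Next, FluxOR II dye is loaded for 1 h at room temperature, protected from light. After 10 more minutes, stimulus is added and fluorescence is read.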

[19] = molecular target: Cytochrome P450 3A4 (Homo sapiens) (UniProt P08684); experiment: Cytochrome P450 Family 3 Subfamily A Member 4 (CYP3A4) small molecule antagonists: luciferase reporter qHTS assay (AID 1671201); note: nearly all actives have a fitted effect of over 50% in size; note: potency is the fitted concentration of half-maximal effect
In short: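 Enzyme and proluciferin substrate are mixed with test chemicals for 10 min, then NADPH regeneration system drives turnover for 1 h at room temperature. A detection reagent halts the reaction; luminescence after 20 min gives relative activity.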

[20] = molecular target: Acetylcholinesterase (Homo sapiens) (UniProt P22303); experiment: Acetylcholinesterase (AChE) small molecule antagonists: enzyme-based qHTS assay with human liver microsomes (AID 1347399; calls by dose curve; note: nearly all actives have a fitted effect of over 60% in size); conditions: Potency: qHTS inhibition
In short: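 Recombinant human AChE (50 mU/mL in the enzyme mix) and human liver microsomes (0.25 mg/mL final) were preincubated with compound and NADPH (0.25 mg/mL final) for 30 min at 37 C. Acetylthiocholine/DTNB was then added; thiocholine was read colorimetrically after 10 min at room temperature.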

Structure (SMILES)	outcome [1]	Potency [2]	outcome [3]	Potency [4]	outcome [5]	Potency [6]	Potency [7]	max activation [8]	Potency [9]	Potency [10]	Potency [11]	Potency [12]	Potency [13]	Potency [14]	Potency [15]	Potency [16]	Potency [17]	Potency [18]	Potency [19]	Potency [20]
Cc1cc(O)ccc1Cl	inactive	inactive	inactive	inactive	inactive	inactive	inactive	-2.1% (inactive)	inactive	inactive	inactive	inactive	inactive	inactive	25.6 µM (active) and inactive	inactive	36.2 µM (active) and 44.8 µM (active) and 17.4 µM (active)	inactive	inactive	
C[C@H]1C(=O)O[C@@H]2CCN3CC=C(COC(=O)[C@](C)(O)[C@]1(C)O)[C@H]23	inactive	inactive	inactive	inactive	inactive	inactive	inactive	-2.06% (inactive)	inactive	inactive	inactive	inactive	inactive	inactive and 30.9 µM (active)	inactive	inactive		inactive	inactive	
COS(=O)(=O)OC	inactive	inactive	inactive	inactive	inactive	inactive	inactive				inactive	inactive	inactive	inactive	inactive	inactive	inactive	inactive	inactive	inactive
Nc1cc(Cl)cc(Cl)c1	inactive	inactive	inactive	inactive	inactive	inactive	inactive				inactive	inactive	inactive	inactive	inactive	inactive	21.6 µM (active) and 28.3 µM (active)	inactive		inactive
CN(C)CCC#N	inactive	inactive	inactive	inactive	inactive	inactive	inactive				inactive	inactive	inactive	inactive	inactive	inactive		inactive	inactive	inactive
Nc1ccc([As](=O)(O)O)cc1	inactive	inactive	inactive	inactive	inactive	inactive	inactive	-1.25% (inactive)	inactive	inactive	inactive	inactive	inactive	inactive	inactive	inactive		inactive	34.6 µM (active) and inactive	
N#Cc1ccccn1	inactive	inactive	inactive	inactive	inactive	inactive	inactive				inactive	inactive	inactive	inactive	inactive and 71 µM (active)	inactive	inactive	inactive	inactive	inactive
Oc1c(Br)cc(Br)cc1Br	inactive	inactive	inactive	inactive	inactive	inactive	68.7 µM (active) and 61.1 µM (active) and inactive	-2.81% (inactive)	inactive	inactive	inactive	inactive	inactive	inactive	inactive	63.4 µM (active) and 39.9 µM (active) and inactive	35.7 µM (active) and 63.3 µM (active) and inactive	inactive	inactive	inactive
CNCC(O)c1ccc(O)cc1 (stereo not drawn)	inactive	inactive	inactive	inactive	inactive	inactive	inactive	-2.53% (inactive)	inactive	inactive	inactive	inactive	inactive	39.9 µM (active)	70.9 µM (active) and inactive	inactive		inactive	inactive	inactive
CCCOC(=O)c1ccccc1C(=O)OCCC	inactive	inactive	inactive	inactive	inactive	inactive	inactive				inactive	inactive	inactive	inactive	8.09 µM (active) and 8.94 µM (active)	32.2 µM (active) and 35.6 µM (active)	2.03 µM (active) and 3.17 µM (active)	inactive	inactive	inactive
CN(C)C(=O)C(c1ccccc1)c1ccccc1	inactive	inactive	inactive	inactive	inactive	inactive	inactive and 19.3 µM (active)				inactive	inactive	inactive	inactive	70.9 µM (active)	62.3 µM (active)		inactive	inactive	inactive
